Experimental findings from article PMC4336329 (PLoS ONE, 2015) are described below.

Among all 310,000 compounds or so, about 14,000 (4.5%) showed an effect of 50% or more. The effect is printed as a negative number. This excerpt belongs to a sample that is enriched for strong results.
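Also: peak tail current of the secondary pulse compared with the same well before compound.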

In the assay the target is human ether-à-go-go-related gene (hERG) potassium channel (human, UniProt Q12809). As to the kind of experiment: primary screen, population patch clamp on CHO cells stably expressing hERG; higher = less effect of the substance.
Sequence of human ether-à-go-go-related gene (hERG) potassium channel (Q12809 whole entry, looked up): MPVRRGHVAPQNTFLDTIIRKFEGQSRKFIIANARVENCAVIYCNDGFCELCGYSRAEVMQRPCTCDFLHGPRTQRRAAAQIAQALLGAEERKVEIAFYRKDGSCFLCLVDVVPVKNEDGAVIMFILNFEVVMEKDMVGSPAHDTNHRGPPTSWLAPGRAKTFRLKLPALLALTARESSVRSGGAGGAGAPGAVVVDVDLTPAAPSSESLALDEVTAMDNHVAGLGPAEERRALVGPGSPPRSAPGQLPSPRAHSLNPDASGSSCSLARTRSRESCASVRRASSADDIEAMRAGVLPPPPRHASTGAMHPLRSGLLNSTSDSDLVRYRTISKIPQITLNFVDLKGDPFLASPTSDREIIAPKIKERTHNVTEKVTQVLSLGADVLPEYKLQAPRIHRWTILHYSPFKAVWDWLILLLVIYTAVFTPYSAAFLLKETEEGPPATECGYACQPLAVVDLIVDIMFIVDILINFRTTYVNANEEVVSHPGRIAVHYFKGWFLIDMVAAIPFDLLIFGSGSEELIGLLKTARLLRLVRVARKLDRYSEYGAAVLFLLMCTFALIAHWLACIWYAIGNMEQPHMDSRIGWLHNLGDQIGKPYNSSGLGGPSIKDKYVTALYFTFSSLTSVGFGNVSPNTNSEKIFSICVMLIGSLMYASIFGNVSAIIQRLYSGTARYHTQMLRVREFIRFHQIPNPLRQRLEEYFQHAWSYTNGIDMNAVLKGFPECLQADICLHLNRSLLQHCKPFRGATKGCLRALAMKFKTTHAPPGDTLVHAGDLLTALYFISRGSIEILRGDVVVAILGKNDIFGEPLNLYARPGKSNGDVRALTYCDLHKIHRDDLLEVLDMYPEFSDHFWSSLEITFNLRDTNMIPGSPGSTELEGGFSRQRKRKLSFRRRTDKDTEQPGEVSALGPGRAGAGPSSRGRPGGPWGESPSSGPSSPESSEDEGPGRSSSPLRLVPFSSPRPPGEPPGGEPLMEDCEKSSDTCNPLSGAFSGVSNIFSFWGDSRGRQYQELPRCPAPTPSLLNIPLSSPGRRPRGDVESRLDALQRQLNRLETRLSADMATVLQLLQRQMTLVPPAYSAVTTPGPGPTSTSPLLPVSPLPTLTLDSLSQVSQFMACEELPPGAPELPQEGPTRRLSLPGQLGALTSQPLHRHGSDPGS
For the compound `COc1ccc(CN2CCCC(N3CCc4ccccc4C3)C2)c(O)c1` (stereo not drawn), the “hERG current change (%, negative = inhibition) at 10uM” value is -60.1%.
With `CCOC(=O)c1[nH]c2ccc(OC)cc2c1NC(=O)c1ccc2c(c1)OCO2` the figure was 17.1%.
With `CN(C(=O)COC(=O)c1nc(Cl)ccc1Cl)c1ccccc1` the figure was 17.6%.
The figure for `CCOC(=O)N1CCN(c2ccc(C(=O)c3ccccc3)cc2F)CC1` is -50.8%.
For the compound `COCCN1C=C2C(=O)C(C)(OC(=O)CCc3ccccc3)C(=O)C=C2C=C1c1ccc(C#N)cc1` (stereo not drawn), the “hERG current change (%, negative = inhibition) at 10uM” value is -72.4%.
With `COc1ccc(-c2ccc(NS(=O)(=O)c3cc([N+](=O)[O-])ccc3C)cc2)nn1` the figure was -25.5%; with `CC(C)CCN1C(=O)c2ccc(C(=O)NCC3CCCO3)cc2C1=O` (stereo not drawn), -8.48%.
The figure for `Cc1ccc(NC(=S)N(CCCN2CCOCC2)Cc2ccccn2)cc1` is -22.8%; for `O=C(NCCc1nc2ccccc2[nH]1)/C(=C/c1ccco1)NC(=O)c1ccc(Br)o1` it is -63.2%; for `Clc1cc(Br)ccc1OCCN1CCOCC1.O=C(O)C(=O)O` it is -2.95%.
The figure for `COc1ccccc1C(=O)NC(=O)COC(=O)c1ccc(Cl)cc1[N+](=O)[O-]` is 21.6%; for `Cn1c(=O)c2c(-c3ccccc3)n(CCCN3CCOCC3)cc2n(C)c1=O` it is 16.1%.
As for `CC(C)Cn1c(=S)[nH]c2ccccc2c1=O`, the “hERG current change (%, negative = inhibition) at 10uM” value is reported as 22%.
On to `O=C(CCn1c(=S)oc2ccccc21)N1CCCCC1`, for which the “hERG current change (%, negative = inhibition) at 10uM” value is -7.1%.
With `CCOc1ccc(N2C(=O)CN=C2Nc2ccccc2F)cc1` the figure was 5.08%; with `COCCn1c(SCC(=O)N2CCCC2)nnc1-c1ccco1`, 18.6%; with `CC1CCN(CCOCCOc2ccc(Br)cc2Cl)CC1.O=C(O)C(=O)O`, -75.5%.
The figure for `COc1ccc(OC)c(NC(=O)CCNS(=O)(=O)c2cc(Br)cnc2N)c1` is -14.9%; for `COc1ccccc1NC(=O)CSc1nnc(CC(=O)Nc2ccccc2F)n1C` it is 11.4%; for `CCOC(=O)c1ccc(S(=O)(=O)N2CCC(C(=O)NCc3ccccc3OC)CC2)cc1` it is -22.5%.
With `Cc1ccc(/C=C2/C(=O)NC(=O)N(Cc3ccc(F)cc3)C2=O)o1` the figure was 19.6%; with `CCOC(=O)c1cn2nc(Oc3ccc(C)cc3)ccc2n1`, 1.97%.
Regarding `COc1ccc(C2c3c(ncn(CCN4CCOCC4)c3=N)Oc3ccc4ccccc4c32)cc1` (stereo not drawn), the “hERG current change (%, negative = inhibition) at 10uM” value is on record as -47.2%.
On to `CCOc1ccc(Nc2c3ccccc3nc3ccccc23)cc1`, for which the “hERG current change (%, negative = inhibition) at 10uM” value is on record as -42.4%.
The figure for `COc1ccc2cc(C(=O)C3CCCN(C(=O)c4cc(=O)n(C)c(=O)n4C)C3)ccc2c1` (stereo not drawn) is -38.4%; for `Cc1ccc(N(CC(O)CN(C)C)S(=O)(=O)c2ccccc2)cc1.Cl` (stereo not drawn) it is -68.1%.
With `COc1ccc(-c2nnc(CSc3nc4ccccc4c(=O)n3CC3CCCO3)o2)cc1OC` (stereo not drawn) the figure was -49%; with `CC(C)(C)n1nnnc1C(c1cccnc1)N1CCN(C2CCCCC2)CC1` (stereo not drawn), -2.19%; with `COC(CNc1nc(SC)nc2sc3c(c12)CCN(C)C3)OC`, -52.5%.
With `COc1cc(NC(=O)CN2CCN(c3ccccc3F)CC2)cc(OC)c1` the figure was -10.2%; with `N#Cc1ccccc1Sc1ccccc1C(=O)NCC(c1ccco1)N1CCCCC1` (stereo not drawn), -19%.
As to `CC(C)Oc1ccc(CNC(=O)CC(c2ccccc2)c2cc(Cl)ccc2O)cc1` (stereo not drawn), the “hERG current change (%, negative = inhibition) at 10uM” value is on record as 11.8%.
On to `CSC(=Nc1ccc(Cl)cc1)N[n+]1ccccc1.[I-]`, for which the “hERG current change (%, negative = inhibition) at 10uM” value is -58.8%.
With `O=C(NCc1ccco1)c1ccc(COCC(F)(F)C(F)F)cc1` the figure was -13.6%; with `Cc1cncn1CCc1nc2c3ccccc3nc(SCC(=O)Nc3cccc(Cl)c3)n2n1`, -78.4%; with `CCN1CCN(c2nc3ccccc3nc2NS(=O)(=O)c2ccc(NC(C)=O)cc2)CC1`, 5.21%.
The figure for `CC(=O)c1ccc(NC(=O)C(C)OC(=O)c2ccc(NS(=O)(=O)c3ccc(F)c(F)c3)cc2)cc1` (stereo not drawn) is -6.98%; for `Cl.FC(F)(F)c1cccc(N2CCNCC2)c1` it is -13.3%; for `COC(=O)N/N=C/c1ccccc1Cl` it is 19.4%.
`CCOc1ccc(CCNC(=O)COC(=O)/C=C/c2ccc(OC(F)F)c(OC)c2)cc1OCC`: the “hERG current change (%, negative = inhibition) at 10uM” value came out at -15.2%.
The figure for `Cc1nn(C(C)C(=O)Nc2sc3c(c2C#N)CCCC3)c(C)c1[N+](=O)[O-]` (stereo not drawn) is 12.1%.
As to `Cn1ccnc1SCC(=O)Nc1nc2c(F)c(F)c(F)cc2s1`, the “hERG current change (%, negative = inhibition) at 10uM” value was 11.3%.
With `Cc1cccc(-c2nn(-c3ccccc3)cc2C(=O)N2CCN(C3CCS(=O)(=O)C3)CC2)c1` (stereo not drawn) the figure was -36.6%.
The figure for `CCOC(=O)C1CCCN(c2nc3ccccc3nc2C(C#N)C(=O)OC(C)COC)C1` (stereo not drawn) is -55.2%; for `CSc1ncccc1C(=O)OCC(=O)c1cccs1` it is 19.4%.
